# Assay results reported in PubChem BioAssay (EPA / NIEHS).
# “And” between values parts separate entries of the source, which are not always exact repeats. Equal values may be shown once. Results filed as inconclusive are left out. Some compounds were tested as several samples or in several runs, with calls that do not always agree. The source made the active and inactive calls. Rule for the calls, unless noted: active = hit-call score of the fitted dose curve at least 0.9, where 1 is the maximum; inactive = score below 0.9.
# What was measured:
# [1] = VALA_TUBIPS_Agonist_TubuleLength: VALA Sciences human iPS-derived Endothelial Tubule Formation (TUBIPS) Agonism Assay (AID 2284311; active = hit-call score of the fitted dose curve at least 0.9, where 1 is the maximum)
# Procedure, shortened: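 Human iPS-derived endothelial cells were exposed to compound for 72 h. Tubule formation was imaged by high-content fluorescence and scored as gain of signal relative to DMSO vehicle (agonist mode).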
# [2] = read-out: Interleukin-1 alpha (IL1a), IL1A (gene 3552); test: BSK_IMphg_IL1a: BioMAP Diversity Plus: IMphg Assay for Interleukin-1 alpha (IL1a) Biomarker Activity (AID 2284290); settings: primary human endothelial cells with macrophages
# Procedure, shortened: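 Human venular endothelial cells co-cultured with macrophages, IMphg system. IL-1α is measured by ELISA 24 h after dosing and fitted in the positive direction against DMSO. Cytotoxicity is assessed by SRB staining of parallel cultures.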
# [3] = BSK_IMphg_SRB: Viability Assessment in the BioMAP Diversity Plus: IMphg Assay (AID 2284292); settings: primary human endothelial cells with macrophages;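 note: measured one day after compound addition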
# Procedure, shortened: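 Human venular endothelial cells with macrophages, 24 h after chemical dosing; total protein by 0.1% SRB staining after 10% TCA fixation, read at 560 nm. Positive-direction fitting versus DMSO baseline.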
# [4] = read-out: Interleukin-10 (IL10), IL10 (gene 3586); test: BSK_IMphg_IL10: BioMAP Diversity Plus: IMphg Assay for Interleukin-10 (IL10) Biomarker Activity (AID 2284294); settings: primary human endothelial cells with macrophages
# Procedure, shortened: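 Human venular endothelial cells cocultured with macrophages, dosed 24 h; IL-10 measured by ELISA, activity relative to DMSO. Cytotoxicity assessed in parallel cultures by sulforhodamine B total-protein staining.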
# [5] = BSK_IMphg_SRB.Mphg: Macrophage Viability Assessment in the BioMAP Diversity Plus: IMphg Assay (AID 2284295); settings: primary human endothelial cells with macrophages
# Procedure, shortened: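 Venular endothelial cells co-cultured with macrophages, read 24 h after dosing. Total protein measured by 0.1% SRB staining after 10% TCA fixation, absorbance at 560 nm. Fitted in positive direction against DMSO baseline.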
# [6] = read-out: Thrombomodulin, THBD (gene 7056); test: BSK_LPS_Thrombomodulin: BioMAP Diversity Plus: LPS Assay for Thrombomodulin Biomarker Activity (AID 2284296); settings: primary human HUVEC with PBMC
# Procedure, shortened: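 Human umbilical vein endothelial cells co-cultured with PBMC and stimulated with LPS; cell-surface thrombomodulin measured by ELISA 24 hours after compound. Gain or loss versus DMSO; cytotoxicity checked by SRB staining in parallel cultures.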
# [7] = read-out: CD69, CD69 (gene 969); test: BSK_LPS_CD69: BioMAP Diversity Plus: LPS Assay for CD69 Biomarker Activity (AID 2284303); settings: primary human HUVEC with PBMC
# Procedure, shortened: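 Human umbilical vein endothelial cells co-cultured with PBMC under LPS stimulation, chemical exposure 24 h; cell-surface CD69 measured by ELISA and fitted in the positive direction versus DMSO.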
# [8] = IUF_NPC2c_oligodendrocyte_migration_120hr: Leibniz Research Institute for Environmental Medicine (IUF) 120-hour Neural Progenitor Cell Migration Assay for Oligodendrocyte Migration (NPC2c) (AID 2284297);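 note: O4-positive oligodendrocyte migration distance divided by radial glia migration distance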
# Procedure, shortened: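 hNPC spheres (GW 16-19 cortex), PDL/laminin, DMEM/F12 3:1 + 1% N2, 37C. Dosing day 0–5, half feed day 3, DMSO ≤0.1%. Fixed 120 h; O4 ICC + Hoechst, HCI. Readout: mean oligodendrocyte distance from sphere edge / radial glia distance.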
# [9] = IUF_NPC2a_radial_glia_migration_120hr: Leibniz Research Institute for Environmental Medicine (IUF) 120-hour Neural Progenitor Cell Migration Assay for Radial Glia Migration (NPC2a) (AID 2284298)
# Procedure, shortened: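 Hoechst-stained nuclei imaged at 120 h; algorithm maps sphere core by densest nuclei, sets migration edge at density threshold, gives radial glia migration distance (um) per well vs DMSO. hNPC spheres (0.3 mm), PDL/laminin, DMEM/F12 3:1 + 1% N2.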
# [10] = IUF_NPC2a_radial_glia_migration_72hr: Leibniz Research Institute for Environmental Medicine (IUF) 72-hour Neural Progenitor Cell Migration Assay for Radial Glia Migration (NPC2a) (AID 2284299)
# Procedure, shortened: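 Human fetal neural progenitor spheres (0.3 mm) plated on poly-D-lysine/laminin in N2 differentiation medium and exposed from day 0 at 7 concentrations; radial glia migration distance from sphere edge measured at 72 h on brightfield images, mean of four directions, vs DMSO.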
# [11] = IUF_NPC2b_neuronal_migration_120hr: Leibniz Research Institute for Environmental Medicine (IUF) 120-hour Neural Progenitor Cell Migration Assay for Neuron Migration (NPC2b) (AID 2284300)
# Procedure, shortened: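 hNPC spheres, PDL/laminin, DMEM:F12 3:1 + 1% N2, 37C/5% CO2; 7 concentrations + solvent control (DMSO ≤0.1%), 5 d exposure, half-feed day 3. Fix 120 h, TUBB3 ICC, HCI: mean neuron migration distance ÷ glia distance.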
# [12] = IUF_NPC3_neuronal_differentiation_120hr: Leibniz Research Institute for Environmental Medicine (IUF) 120-hour Neuronal Differentiation Assay (NPC3) (AID 2284301)
# Procedure, shortened: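 Primary human fetal neural progenitor spheres (GW 16-19, 0.3 mm) plated on poly-D-lysine/laminin in N2 medium, exposed from day 0 for 120 h with half-medium refresh at day 3. TUBB3+ cells as percent of Hoechst nuclei in migration area; DMSO baseline.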
# [13] = IUF_NPC4_neurite_length_120hr: Leibniz Research Institute for Environmental Medicine (IUF) 120-hour Neuronal Morphology Assay for Neurite Length (NPC4) (AID 2284302)
# Procedure, shortened: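 Human fetal cortex (GW 16-19) neural progenitor spheres, 0.3 mm, were plated on poly-D-lysine/laminin in N2 differentiation medium and exposed from day 0 for 120 h, half-feeding at day 3. Mean TUBB3+ neurite length (µm) came from skeletonized images, relative to DMSO.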
# [14] = IUF_NPC5_oligodendrocyte_differentiation_120hr: Leibniz Research Institute for Environmental Medicine (IUF) 120-hour Oligodendrocyte Differentiation Assay (NPC5) (AID 2284304; active = hit-call score of the fitted dose curve at least 0.9, where 1 is the maximum;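 note: primary human fetal neural progenitor spheres plated to migrate and differentiate; share of O4-positive cells among Hoechst nuclei found by CNN image analysis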)
# Procedure, shortened: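 hNPC spheres, fetal cortex GW 16-19; PDL/laminin, DMEM:F12 3:1 + 1% N2, 37C/5% CO2; 7 concentrations + solvent control, 5 d exposure, half-change day 3. Readout: %O4+ of Hoechst+ nuclei in migration area, CNN classification; DMSO baseline.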
# [15] = IUF_NPC4_neurite_area_120hr: Leibniz Research Institute for Environmental Medicine (IUF) 120-hour Neuronal Morphology Assay for Neurite Area (NPC4) (AID 2284305; active = hit-call score of the fitted dose curve at least 0.9, where 1 is the maximum)
# Procedure, shortened: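 Human fetal cortex-derived neural progenitor spheres (0.3 mm, GW 16-19) plated on poly-D-lysine/laminin in N2 differentiation medium and exposed from day 0 for 120 h across 7 concentrations plus solvent control. Neurite area is mean pixel area per TUBB3-positive neuron via skeletonization, analysed relative to DMSO.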
# [16] = IUF_NPC2-5_cytotoxicity_72hr: Cytotoxicity Assessment at 72 hours in the Leibniz Research Institute for Environmental Medicine (IUF) Neural Progenitor Cell Migration and Differentiation Assay for Cytotoxicity (NPC2-5) (AID 2284306; active = hit-call score of the fitted dose curve at least 0.9, where 1 is the maximum;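 note: LDH release into supernatant measured by resorufin fluorescence marking membrane damage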)
# Procedure, shortened: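 Human fetal (GW 16-19) neural progenitor spheres, 0.3 mm, plated on poly-D-lysine/laminin in N2 differentiation medium and exposed from day 0 to 7 concentrations plus solvent control (DMSO ≤0.1%). LDH-dependent resazurin-to-resorufin fluorescence in supernatant at 72 h.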
# [17] = IUF_NPC2-5_cytotoxicity_120hr: Cytotoxicity Assessment at 120 hours in the Leibniz Research Institute for Environmental Medicine (IUF) Neural Progenitor Cell Migration and Differentiation Assay (NPC2-5) (AID 2284307; active = hit-call score of the fitted dose curve at least 0.9, where 1 is the maximum;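 for AC50: LDH released into supernatant as membrane damage marker via resorufin fluorescence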)
# Procedure, shortened: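 hNPC spheres on PDL/laminin, N2 medium, 37C; 7 concs + solvent control, DMSO ≤0.1%; 5-day exposure, half medium changed day 3. LDH in supernatant at 120 h, resazurin→resorufin fluorescence, gain-of-signal.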
# [18] = IUF_NPC2-5_cell_number_120hr: Cell Number Assessment at 120 hours in the Leibniz Research Institute for Environmental Medicine (IUF) Neural Progenitor Cell Migration and Differentiation Assay (NPC2-5) (AID 2284308);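 note: count of Hoechst-stained nuclei in migration zone around plated human neural progenitor spheres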
# Procedure, shortened: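 Hoechst-stained nuclei within the migration area were counted by automated high content imaging after 120 h. Single hNPC spheres differentiated on poly-D-lysine/laminin in DMEM/F12 (3:1) with 1% N2, compound present throughout, DMSO ≤0.1%.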
# [19] = VALA_TUBHUV_Agonist_CellCount: Viability Assessment in the VALA Sciences human Umbilical Vein Endothelial Tubule Formation (TUBHUV) Agonism Assay (AID 2284309; active = hit-call score of the fitted dose curve at least 0.9, where 1 is the maximum)
# Procedure, shortened: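 HUVEC co-cultured 1:3 with HDF for 3 days in 10 ng/ml VEGF, then compounds added in VEGF medium for a further 3 days (72 h). Nuclear-stain/CD31 imaging cell count. Positive-direction fit versus 0.1% DMSO vehicle.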
# [20] = VALA_TUBHUV_Antagonist_CellCount: Viability Assessment in the VALA Sciences human Umbilical Vein Endothelial Tubule Formation (TUBHUV) Antagonism Assay (AID 2284310; active = hit-call score of the fitted dose curve at least 0.9, where 1 is the maximum)
# Procedure, shortened: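 HUVEC co-cultured with HDF (1:3) 3 days in 10 ng/ml VEGF, then 3 days with compounds in VEGF medium. Fixed, nuclear stain and CD31 immunofluorescence, imaged; cell counts fitted versus 0.1% DMSO, loss of signal read as lower viability.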
compound,measurement,setting,value
CCN(CC)C(=S)SSC(=S)N(CC)CC,outcome,[1],inactive
O=S(=O)(O)CCC(F)(F)C(F)(F)C(F)(F)C(F)(F)C(F)(F)C(F)(F)F,outcome,[2],inactive
same,outcome,[3],inactive
same,outcome,[4],inactive
same,outcome,[5],inactive
same,AC50,[6],227 nM (active)
same,outcome,[6],inactive
same,AC50,[7],9.47 µM (active)
same,outcome,[7],inactive
Cn1cc[nH]c1=S,outcome,[8],inactive
same,outcome,[9],inactive
same,outcome,[10],inactive
same,outcome,[11],inactive
same,outcome,[12],inactive
same,outcome,[13],inactive
same,outcome,[14],inactive
same,outcome,[15],inactive
same,outcome,[16],inactive
same,outcome,[17],inactive
same,outcome,[18],inactive
same,outcome,[19],inactive
same,outcome,[20],inactive
same,outcome,[1],inactive
OCCC(F)(F)C(F)(F)C(F)(F)C(F)(F)F,outcome,[2],inactive
same,outcome,[3],inactive
same,outcome,[4],inactive
same,outcome,[5],inactive
same,outcome,[6],inactive
same,outcome,[7],inactive
CCCC(CCC)C(=O)O,outcome,[8],inactive
same,AC50,[10],1.33 mM (active)
same,outcome,[11],inactive
same,AC50,[12],2.2 mM (active)
same,AC50,[13],2.18 mM (active)
same,AC50,[14],999 µM (active)
same,outcome,[15],inactive
same,AC50,[17],1400 µM (active)
same,AC50,[18],2.21 mM (active)
same,outcome,[20],inactive
same,outcome,[1],inactive
OC(O)(C(F)C(O)(O)C(F)(F)F)C(F)(F)F,outcome,[2],inactive
same,outcome,[3],inactive
same,AC50,[4],25 µM (active) and 22.2 µM (active)
same,outcome,[5],inactive
same,outcome,[6],inactive
same,outcome,[7],inactive
Nc1ccn([C@@H]2O[C@H](CO)[C@@H](O)[C@@H]2O)c(=O)n1,outcome,[8],inactive
same,outcome,[9],inactive
same,outcome,[10],inactive
same,outcome,[11],inactive
same,AC50,[12],1.37e-05 mM (active)
same,outcome,[13],inactive
same,outcome,[15],inactive
same,AC50,[16],237 nM (active)
same,AC50,[17],0.0802 µM (active)
same,AC50,[18],0.000743 mM (active)
OCCNCCO,outcome,[19],inactive
same,outcome,[20],inactive
FC(F)(F)C(F)(F)C(F)(F)C(F)(F)C(F)(F)C(F)(F)I,outcome,[2],inactive
same,outcome,[3],inactive
same,outcome,[4],inactive
same,outcome,[5],inactive
same,outcome,[6],inactive
same,outcome,[7],inactive
C[Si](C)(C)C(F)(F)C(F)(F)C(F)(F)F,outcome,[2],inactive
same,outcome,[3],inactive
same,outcome,[4],inactive
same,outcome,[5],inactive
same,outcome,[6],inactive
same,outcome,[7],inactive
FC(F)(F)COC(OCC(F)(F)F)OCC(F)(F)F,outcome,[2],inactive
same,outcome,[3],inactive
same,outcome,[4],inactive
same,outcome,[5],inactive
same,outcome,[6],inactive
same,outcome,[7],inactive
FC(F)=C(F)C(F)(F)C(F)(F)C(F)(F)C(F)(F)C(F)(F)C(F)(F)F,outcome,[2],inactive
same,outcome,[3],inactive
same,outcome,[4],inactive
same,outcome,[5],inactive
same,outcome,[6],inactive
same,outcome,[7],inactive
NCC(F)(F)C(F)(F)C(F)(F)C(F)(F)F,outcome,[2],inactive
same,outcome,[3],inactive
same,outcome,[4],inactive
same,outcome,[5],inactive
same,outcome,[6],inactive
same,outcome,[7],inactive
O=C(Cl)C(F)(F)C(F)(F)C(F)(F)C(=O)Cl,outcome,[2],inactive
same,outcome,[3],inactive
same,outcome,[4],inactive
same,outcome,[5],inactive
same,outcome,[6],inactive
same,outcome,[7],inactive
FC(F)C(F)(F)COCC1CO1 (stereo not given),outcome,[2],inactive
same,outcome,[3],inactive
same,outcome,[4],inactive
same,outcome,[5],inactive
same,outcome,[6],inactive
same,outcome,[7],inactive
